This is an account of results in the supplement of paper PMC9337992.

Molecules are shown by their SMILES. ± gives the standard deviation of the averaged measurements.

This assay deals with MDAMB231. The assay is described as follows: cell proliferation (confluence) relative to DMSO control; higher = less growth inhibition. The following applies: 5 uM; 6 d. As for the experimental part: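 Epigenetic chemical probe screen: 15 TNBC cell lines, 500 cells per well in 384-well plates, treated with 5 uM of each of 36 SGC probes for 6 d. Confluency was imaged by IncuCyte ZOOM and normalised to DMSO control wells. Four replicate wells per compound.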
`O=C(O)CNC(=O)c1c(O)c2ccccc2n(Cc2ccccc2)c1=O`: the cell proliferation amounted to 97.33 ± 0.35%. The same measure for `COc1cc(C(=O)N2CC[C@@H](O)[C@@H](N)C2)cc2nc(-c3cc4ccccc4n3CC3CC3)n(C)c12`: 88.8 ± 9.1%. For `c1ccc([C@@H]2C[C@H]2NC2CCNCC2)cc1` the value was 98.48 ± 0.8%.
